Shown are actives, neighbours in structure and some others; about 21% of the full set was active somewhere.
Shiga inhibitor: inhibitors of Shiga toxin in Vero cells | Vero cells, Shiga toxin protein synthesis inhibition reporter | inhibition, % at 38.7 µM | 290,000 compounds, 9.2% hits | AID 2315; in the data active means inhibition mostly above about 28%, no sharp cut-off; inactive means mostly below about 43%; further: 0% is about no effect
AMA1 RON2 block: AMA1-RON2 (P. falciparum) interaction inhibition. AlphaScreen AMA1-biotinylated RON2 peptide binding. Potency, µM (doses to about 58.2 µM), without a hit: at the highest dose activity change, negative = inhibition, actives largely listed as inhibitors. 360,000 compounds, 0.2% hits;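 further: potency means the concentration at half of the fitted maximal effect; 0% = vehicle wells and -100% = peptide control; nearly all actives have a fitted effect of over 45% in size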
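AMA1 (3D7) with his tag at 25 nM final met compounds first, then biotinylated RON2 peptide at 25 nM; detection used donor plus acceptor beads, 10 µg/mL apiece, read by AlphaScreen after 30 min at room temperature.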
Pf growth 96h: inhibits malaria parasite growth, 96 h; P. falciparum luciferase reporter growth, 96 h; Potency, µM (titrated, usually from 28.7 µM), for inactives: top-dose activity change, negative = inhibition, hits mostly inhibitors; 320,000 compounds, 6.9% hits; further: potency means the concentration at half of the fitted maximal effect; on the % scale 0 is the no-effect control and ±100 the full control effect
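Readout is luminescence from an integrated firefly luciferase in P. falciparum. Red cells, 2% hematocrit and 0.05% parasitemia final, were cultured with compound through two parasite generations (96 hours) at 37 C, 5% CO2.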
CHX counter: counter-screen for Shiga toxin inhibitors: cycloheximide protein synthesis inhibition; cell reporter, cycloheximide protein synthesis inhibition counterscreen; max response, %; 300,000 compounds, 12% hits; AID 2314; in the data active means max response mostly above about 13%, no sharp cut-off; inactive means mostly below about 14%; further: read at 38.3 µM for the half of the compounds with a filed dose; 0% is about no effect
HCV inhibitor: inhibitors of hepatitis C virus infection; Huh7.5.1 HCVcc-Cre infection, luciferase reporter, 44 h; Potency, µM (doses to about 41.8 µM), inactives show top-dose activity change, negative = inhibition, usual class: inhibitors; 340,000 compounds, 3.4% hits; further: potency means the concentration at half of the fitted maximal effect; on the % scale 0 is the no-effect control and ±100 the full control effect
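Cells (1,000/well) were plated 4 h before compound, then infected with HCVcc-Cre virus (~0.5 moi). After 44 h further culture, infection was read as luciferase luminescence following a 15 min substrate incubation at room temperature.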
Pf growth 48h: P. falciparum growth inhibition at 48 hours (one generation). P. falciparum luciferase growth in erythrocytes, 48 h. 310,000 compounds, 5.9% hits. Potency, µM (series often up to 28.7 µM), inactives show at the top dose activity change, negative = inhibition, most hits filed as inhibitors. AID 504832; further: potency means the concentration at half of the fitted maximal effect; on the % scale 0 is the no-effect control and ±100 the full control effect
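A one-generation exposure of luciferase-tagged malaria parasites in RPMI 1640/Albumax erythrocyte culture, 37 C and 5% CO2. Inhibition is inferred from decreased luminescence after adding detection reagent.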
* hit, by the source's call; [ ] = remark or other dose. Unless noted, the call rests on the fitted dose curve; in most records, active means well fitted curve in the direction sought with a large enough effect; inconclusive means small, poorly fitted or top-dose-only effect, or another doubt; inactive means no such curve, though single readings can be large; an effect the other way counts as inactive or inconclusive.

Screening NS(=O)(=O)c1ccc(Sc2ccc3ccccc3c2)nc1 returned Shiga inhibitor -7, AMA1 RON2 block -13%, Pf growth 96h -13%, CHX counter -6, HCV inhibitor 6% and Pf growth 48h -8%.
COc1ccc(S(=O)(=O)N2CCOCC2)cc1C(=O)NCC(c1ccco1)N1CCCC1 (stereo not drawn) was read as AMA1 RON2 block 3%, Pf growth 96h -29%, HCV inhibitor -2% and Pf growth 48h -19%.
For Cc1cc(CNC(=O)c2ccc3nc(Cc4ccccc4F)oc3c2)nn1C the results were Shiga inhibitor 94*, AMA1 RON2 block 6%, Pf growth 96h 2.1µM*, CHX counter 42*, HCV inhibitor 0% and Pf growth 48h 14%.
For O=C(CSc1ncccn1)NCc1ccccc1Cl the results were Shiga inhibitor 68*, AMA1 RON2 block -1%, Pf growth 96h 0%, CHX counter 50*, HCV inhibitor 1% and Pf growth 48h 107%.
`CC(C)(C)S(=O)N1Cc2cc(C(=O)N3CCOCC3)nc(-c3cccc(Br)c3)c2[C@@H]1CCO` (stereo partly drawn) gave AMA1 RON2 block -1%.
`O=C(N/N=C/c1ccccc1Cl)c1n[nH]c2c1CCCC2` gave Shiga inhibitor 54*, AMA1 RON2 block 11%, Pf growth 96h 5%, CHX counter 92*, HCV inhibitor 5% and Pf growth 48h -15%.
`Cc1cc(C(=O)CC#N)c(C)n1-c1ccc(OC(F)F)cc1` gave Shiga inhibitor 10, AMA1 RON2 block -5%, Pf growth 96h 13µM*, CHX counter 2, HCV inhibitor inconclusive and Pf growth 48h inconclusive.
`COc1cccc(=O)c2c(C)n(C)c(C)c12` gave Shiga inhibitor -6, AMA1 RON2 block inconclusive, Pf growth 96h 377%, CHX counter 1, HCV inhibitor inconclusive and Pf growth 48h 6%.
For O=C1NC(c2ccccc2)N=C2Oc3ccccc3C=C12 (stereo not drawn) the results were AMA1 RON2 block 3% and HCV inhibitor -4%.
O=C(N=C1SC2CS(=O)(=O)CC2N1c1ccccc1)c1cccc([N+](=O)[O-])c1 (stereo not drawn) was read as AMA1 RON2 block 0%, Pf growth 96h inconclusive, HCV inhibitor 2% and Pf growth 48h inconclusive.
CC(NC(=S)Nc1ccc(OC(F)F)c(Cl)c1)C(C)(C)C (stereo not drawn) was read as Shiga inhibitor -1, AMA1 RON2 block 47%, Pf growth 96h inconclusive, CHX counter 9, HCV inhibitor 11µM* and Pf growth 48h inconclusive.
For CC(C)(C)OC(=O)N1CCC(NC(=O)c2[nH]cnc2C(=O)Nc2cccc(Cl)c2)CC1 the results were AMA1 RON2 block 45%, Pf growth 96h inconclusive, HCV inhibitor 22% and Pf growth 48h inconclusive.
For O=C(NC1CC1)C1=NOC(CNc2ncc(C(F)(F)F)cc2Cl)C1 (stereo not drawn) the results were Shiga inhibitor -12, AMA1 RON2 block 9%, Pf growth 96h 12µM*, CHX counter -2 and HCV inhibitor inconclusive.
Screening O=C(Nc1c2c(nn1-c1ccc(F)cc1)CSC2)c1ccc(S(=O)(=O)N2CCOCC2)cc1 returned Shiga inhibitor -10, AMA1 RON2 block 3%, Pf growth 96h 7%, CHX counter 1, HCV inhibitor 1% and Pf growth 48h inconclusive.
Screening Cc1ccc(C(C(=O)Nc2ccc3c(c2)OCO3)N(C)C(=O)/C=C\c2ccc3c(c2)OCO3)cc1 (stereo not drawn) returned Shiga inhibitor 14, AMA1 RON2 block -14%, Pf growth 96h 13%, CHX counter -1, HCV inhibitor inconclusive and Pf growth 48h 13µM*.
CC1(C)CC(=O)c2cnc(NCc3ccco3)nc2C1 was read as Shiga inhibitor -1, AMA1 RON2 block -5%, Pf growth 96h 13%, CHX counter 14*, HCV inhibitor inconclusive and Pf growth 48h 22%.
Screening O=C(Nc1ccc(S(=O)(=O)NC2=NCCCCC2)cc1)c1cccc(S(=O)(=O)N2CCOCC2)c1 returned AMA1 RON2 block 1% and HCV inhibitor -8%.
`CCOc1ccc(NC(=O)CNC(=O)c2cccs2)cc1` gave Shiga inhibitor 42, AMA1 RON2 block 2%, Pf growth 96h 0%, CHX counter 13, HCV inhibitor 12% and Pf growth 48h 31%.
For O=C1NCCCC2c3cc(O)c4ccccc4c3OC12N1CCCCC1 (stereo not drawn) the results were Shiga inhibitor 20, Pf growth 96h 20%, CHX counter 12 and Pf growth 48h 8.3µM*.
C/C(=N\NC(=O)CNC(=O)c1cccc(F)c1)c1ccc2ccccc2c1 was read as Shiga inhibitor -10, AMA1 RON2 block -8%, Pf growth 96h 34%, CHX counter -4, HCV inhibitor inconclusive and Pf growth 48h 28%.
Screening O=C(CSc1n[nH]c(-c2ccccc2)n1)c1ccccc1 returned Shiga inhibitor 71*, AMA1 RON2 block 26%, Pf growth 96h 68%, CHX counter 52*, HCV inhibitor -8% and Pf growth 48h 22%.
Screening COc1ccc(-n2c(C)cc(/C=C3\SC(=O)NC3=O)c2C)cc1 returned Shiga inhibitor 58*, AMA1 RON2 block 0%, Pf growth 96h 15%, CHX counter 42* and HCV inhibitor 7%.
`CCc1ccc(CN2CCC(C(=O)Nc3ccc(-n4nc(C)cc4C)cc3)CC2)o1` gave Shiga inhibitor -4, AMA1 RON2 block -5%, Pf growth 96h inconclusive, CHX counter -4, HCV inhibitor inconclusive and Pf growth 48h 6.6µM*.
`CCOc1ccccc1N(C)C(=O)c1nn(-c2ccc(OC)cc2OC)c(=O)c2ccccc12` gave Shiga inhibitor 8, AMA1 RON2 block -7%, Pf growth 96h 5%, CHX counter 4, HCV inhibitor -2% and Pf growth 48h inconclusive.
For CCOC1=C2CN(S(=O)(=O)c3ccc(C)cc3)[C@H](c3cccc4ccccc34)C[C@H]2[C@H]2C(=O)N(c3ccccc3)C(=O)[C@H]2C1 the results were AMA1 RON2 block 13%.
For Cc1ccc(C2=NN(S(C)(=O)=O)C(c3ccc4nccnc4c3)C2)cc1 (stereo not drawn) the results were Shiga inhibitor 46*, AMA1 RON2 block -7%, Pf growth 96h 63%, CHX counter 19*, HCV inhibitor -1% and Pf growth 48h 99%.
Screening CCNC(=O)COc1ccc(Br)cc1Cl returned Shiga inhibitor 60*, AMA1 RON2 block inconclusive, Pf growth 96h 32%, CHX counter 28*, HCV inhibitor -1% and Pf growth 48h 67%.
Screening CCCCc1ccc(NC(=S)NCc2ccc(OC)cc2)cc1 returned Shiga inhibitor 25, AMA1 RON2 block 51%, Pf growth 96h 30%, CHX counter 10, HCV inhibitor inconclusive and Pf growth 48h -1%.
Screening Cc1ccc(S(=O)(=O)NC(=O)C2(C)CCN2C(=O)Cc2ccc(Cl)cc2Cl)nc1 (stereo not drawn) returned AMA1 RON2 block 76%.

Source: PubChem (National Center for Advancing Translational Sciences (NCATS))
